# Hits are enriched below; roughly 9% of the tested compounds scored in any of these assays.
# HPGD inh: inhibitors of human 15-hydroxyprostaglandin dehydrogenase (HPGD) | P15428 | purified HPGD, NADH fluorescence kinetic, PGE2 substrate | Potency, µM, without a hit: at the highest dose activity change, negative = inhibition, hits mostly inhibitors | 150,000 tested, 4.3% active; also: potency is read from the fitted curve at half-maximal effect
# Target sequence (P15428 whole entry, looked up): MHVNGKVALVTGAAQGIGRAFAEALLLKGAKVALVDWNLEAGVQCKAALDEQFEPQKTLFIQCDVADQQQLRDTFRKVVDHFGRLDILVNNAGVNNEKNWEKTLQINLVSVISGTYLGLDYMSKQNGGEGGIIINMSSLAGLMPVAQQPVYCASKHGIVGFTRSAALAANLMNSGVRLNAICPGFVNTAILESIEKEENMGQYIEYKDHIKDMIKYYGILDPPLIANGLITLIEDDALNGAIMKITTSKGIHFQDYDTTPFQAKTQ
#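 NADH formation kinetics: reaction with 30 uM PGE2 and 1 mM NAD+ (final), 20 nM enzyme, Tris-HCl pH 8 with Tween 20, after 15 min compound preincubation at room temperature. Fluorescence change, last versus first of five reads.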
# IMPase inh: membrane-permeable compound that blocks inositol monophosphatase. P97697. CHO-M1 cells, IP1 accumulation, HTRF TR-FRET ratio. inhibition (IP1 accumulation), % at 46.1 µM. 120,000 tested, under 10 active. AID 901; active = well fitted curve in the direction sought with a large enough effect in the signal ratio, not every such curve was filed as active; inconclusive = small, poorly fitted or top-dose-only effect, or a change in a side signal; inactive = no such curve, though single readings can be large or run the other way; the % refers to the signal ratio;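 also: cells stimulated with carbachol in lithium chloride buffer; plate controls were DMSO basal wells for no effect and reference inhibitor wells for full effect; higher means more IMPase inhibition seen as more IP1 and lower FRET ratio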
#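 Measured: the HTRF emission ratio (665/620 nm) plus the 620 nm donor channel, each fitted to the Hill equation to give AC50. Cells were CHO-M1 given compounds up to 46 uM and a 30 min carbachol stimulation at 37C.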
# ALDH1A1 inh: blocks purified human ALDH1A1 activity; P00352; Purified ALDH1A1, NADH fluorescence, propionaldehyde substrate; Potency, µM (titrated, usually from 75.3 µM), without a hit: at the highest dose activity, negative = inhibition, actives largely listed as inhibitors; 220,000 tested, 7.3% active; AID 1030;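 also: potency is read from the fitted curve at half-maximal effect; plate controls were no enzyme wells and a reference inhibitor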
# The depositor's hits bear a star; ? = inconclusive; . = no result given; [ ] = remark or other dose. Unless noted, calls follow the shape of the dose curve; as a rule, active = well fitted inhibition curve with a large enough effect (not every such curve was filed as active); inconclusive = small, poorly fitted or top-dose-only effect, or another doubt; inactive = no such curve, though single readings can be large or run the other way. Unless noted, % is scaled to controls: 0 for no effect and ±100 for the full control effect.
SMILES,HPGD inh,IMPase inh,ALDH1A1 inh
Cc1cnc(CNc2ncnc3ccc(-c4ccccc4C)cc23)cn1,.,.,-2.1%
COc1cc(O)oc1C=Nc1ccccc1,-25.7%,-4.9,20µM*
COC(=O)c1sccc1NC(=O)CSc1cccc(Cl)c1Cl,-11.9%,5.2,-15.5%
O=C(CSc1ncnc2ccccc12)NCc1ccc2c(c1)OCO2,.,.,-3.9%
CCN1C(=O)C(CC(=O)Nc2ccc(OC)cc2)N(CCc2ccccc2)C1=S (stereo unspecified),.,.,2µM*
CCN(CC)S(=O)(=O)c1ccc(S(=O)(=O)N2CCCC2)cc1,.,.,-4.8%
COCCCNc1nc2nonc2nc1N(C)CC1CCCN1C (stereo unspecified),.,.,0.5%
CNC(=O)c1ccc(Nc2nnc(-c3ccc(C)c(S(=O)(=O)N4CCOCC4)c3)c3ccccc23)cc1,.,-11.1,.
O=C(c1cc2nc(-c3ccco3)cc(C(F)(F)F)n2n1)N1CCCCCC1,?,-0.1,?
Cc1onc(-c2c(F)cccc2Cl)c1C(=O)N[C@H]1C(=O)N2[C@H]1SC(C)(C)[C@H]2C(=O)O,-17.8%,2.7[20.6 µM],-4.1%[20.9 µM]
O=C(CNC(=O)c1cccs1)OCC(=O)c1ccccc1,-12.7%,-8.2,6.1%
CN1CCN(c2nc3c(c(=O)n(C)c(=O)n3C)n2Cc2cccc3ccccc23)CC1,-8.3%,3.6,11.2µM*
O=C1c2oc3ccccc3c(=O)c2C(c2cccc(O)c2)N1Cc1ccc(F)cc1 (stereo unspecified),.,-7.7,.
NC(=S)n1[nH]c(-c2ccc([N+](=O)[O-])cc2)c(N=Nc2ccc(O)cc2)c1=O,-29.0%,-4.6,?
Cc1ccc(-c2nc(N3CCOCC3)sc2C(=O)N2CCOCC2)cc1,-7.1%,.,20µM*
N#C/C(=N\Nc1ccc(Cl)cc1)C(=O)c1ccccc1,-23.8%,7.7,-4.3%
O=C(CCC(=O)Nc1ccccc1)NNC(=O)c1ccco1,-2.8%,-13.7,12.4%
Cc1ccc(S(=O)(=O)N2CCN(CC(=O)N/N=C\c3cccnc3)CC2)cc1,1.0%,5.9,3.0%
O=C(c1ccccc1)c1ncc(C(F)(F)F)cc1Cl,31.6µM*,-16.0,-5.8%
CN(C)S(=O)(=O)c1cc(NC(=O)CN2CCN(c3ccc(O)cc3)CC2)ccc1Cl,.,.,12.6µM*
O=C(Nc1nnc(SCc2c(Cl)cccc2Cl)s1)C1CC(=O)N(c2ccc3c(c2)OCCO3)C1 (stereo unspecified),.,.,3.55µM*
CC1CCCN(c2ccc(C(=O)Nc3nnc(C4CC4)s3)cc2[N+](=O)[O-])C1 (stereo unspecified),-1.9%,.,2.82µM*
NC1=NC(=Nc2cccc(S(N)(=O)=O)c2)c2ccccc21,.,.,3.4%
Cc1cc(C(=O)CN2C(=O)NC3(CCCc4sccc43)C2=O)c(C)n1-c1ccccc1 (stereo unspecified),-12.3%,.,28.2µM*
Cc1ccc(S(=O)(=O)/C(C#N)=C/c2c(N3CCC(C(N)=O)CC3)nc3c(C)cccn3c2=O)cc1,3.55µM*,8.9,?
SMILES,HPGD inh,IMPase inh,ALDH1A1 inh
Cc1cccc(-n2c(C)cc(C(=O)NC3CCCCC3)c2C)c1,0.708µM*,-4.1,0.7%
S=c1[nH]nc(-c2ccccn2)n1/N=C/c1ccc(Cl)c(Cl)c1,.,.,-3.9%
O=c1cnc2cnc(Oc3cccc(Cl)c3)nc2n1Cc1ccc(F)cc1,-14.3%,.,-1.8%
CCOC(=O)N1CCN(C(=O)c2ccc(CNS(=O)(=O)c3ccc(C)cc3)cc2)CC1,-5.0%,5.1,-0.2%
CS(=O)(=O)Nc1ccc([N+](=O)[O-])cc1Oc1ccccc1,-11.7%,1.4,-0.7%
Cc1ccccc1N=Nc1c(C)[nH]n(C(N)=S)c1=O,-23.7%,.,20µM*
COc1cc(C2CC(=O)Nc3ccc4ccccc4c32)ccc1OC(=O)C(C)C (stereo unspecified),.,12.2,.
CN1CCN(Cc2c(O)ccc3cc(Br)ccc23)CC1,.,.,25.1µM*
O=C(c1cc2ccccc2o1)N(C1CC1)C1(C(=O)Nc2ccccc2)CCCC1,.,.,1.3%
COc1cc(/C=N/NC(=O)c2ccc3ccccc3c2)ccc1Oc1ccc([N+](=O)[O-])cn1,-5.5%,-3.1,11.5%
CCCC(=O)c1ccc(N2CCN(S(=O)(=O)c3ccccc3)CC2)c(F)c1,-15.5%,-8.9,-6.3%
CCNc1ccc(Br)cc(C(=O)/C=C/c2ccc(Cl)cc2)c1=O,?,.,25.1µM*
O=C(CCN=C1NS(=O)(=O)c2ccccc21)N1CCc2ccccc2C1,.,.,14.6%
COc1ccc(OC)c(Nc2nc(-c3cccs3)cs2)c1,-22.8%,-4.3,-7.8%
CC(C)C(c1nnnn1Cc1cccs1)N1CCN(c2ccccc2)CC1 (stereo unspecified),-1.2%,9.1,?
CC(=O)OC1CC[C@]2(C)C(=CCC3C4CCC(C(C)CCCC(C)C)[C@]4(C)CCC32)C1 (stereo partly specified),-0.9%,.,1.0%
Cc1ncsc1CCSc1nc2ccccc2c(=O)n1C,-23.9%,24.9,-7.4%
COc1ccc(/C=C2\C(=O)N(c3c(Cl)cc(Cl)cc3Cl)N=C2NC(=O)c2cccc([N+](=O)[O-])c2)cc1,22.4µM*,.,?
CCC(Sc1ccccn1)C(=O)Nc1nnc(C)s1 (stereo unspecified),-7.0%,14.4,-15.4%
Cc1ccc(C(=O)OCC(=O)NCCN2C(=O)CSC2=O)cc1,-2.8%,.,-4.1%

# Screening results (PubChem BioAssay)
